Data on 70 compounds can be found in ChEMBL document CHEMBL3988442, “University of Dundee, Small-Polar-MMV Screening Library” (2021).

Out of some 48,000 compounds screened, about 13,000 (27%) showed an effect of 50% or more. The list shows a part of the results.

In the assay the test system is Wolbachia pipientis. In words: Anti-Wolbachia Cell-Based Screen. The format is functional. More on the design: scale not given: in the data most compounds retested in dose-response had high values. To be noted: 5 µM.
In the case of `CS(=O)(=O)N1C[C@@H]2COC[C@@H](CC(=O)N3CCCO3)[C@@H]2C1`, the “Percent Effect” value is reported as -9.708%.

On to `CC(=O)N1N=C(c2cccs2)OC1C(=O)NCCc1cccc(Cl)c1` (stereo not given), for which the “Percent Effect” value is reported as 135.3%.

With `CN(Cc1ccncc1)C1CC2(CCN(c3ncc(F)cn3)CC2)C1.O=C(O)C(F)(F)F.O=C(O)C(F)(F)F`, the “Percent Effect” value is -2.894%.

Take `CC(O)CN(c1ccccc1)S(=O)(=O)c1cc(C(=O)O)cc2c1CCC2` (stereo not given): the “Percent Effect” value was 5.053%.

For the compound `CCS(=O)(=O)c1ccc2c(c1)OCCCO2`, the “Percent Effect” value is given as -4.006%.

In the case of `COc1cccn(Cc2nnc(-c3cccnc3)o2)c1=O`, the “Percent Effect” value is -29.57%.

On to `CCc1cc(=O)[nH]c(SCc2ccccn2)n1`, for which the “Percent Effect” value is given as 161.3%.

As to `COCC(=O)NC(c1ccc(Cl)cc1)C(F)(F)F` (stereo not given), the “Percent Effect” value is 5.635%.

In the case of `O=C(c1cc(C2CC2)nc2onc(-c3ccccc3)c12)N1CCOCC1`, the “Percent Effect” value is listed as 3.139%.

With `CN(C)CCO[C@@H]1CC[C@H]2[C@H]1OCCN2C(=O)c1ccncc1`, the “Percent Effect” value was 113.2%.

For the compound `CC(C)(C)C(O)CN1CCN(Cc2cccc(C#N)c2)CC1` (stereo not given), the “Percent Effect” value is on record as -1.667%.

For the compound `Cc1cc(CNC(=O)Nc2cc(F)cc(N3CCCC3)c2)no1`, the “Percent Effect” value was -57.71%.

In the case of `COCCN(CCOC)S(=O)(=O)N(C)Cc1ccncc1`, the “Percent Effect” value is given as 7.861%.

Turning to `Cc1cc(C(=O)N2CCC3(CC2)c2nc[nH]c2CCN3CC(C)C)no1`, the “Percent Effect” value is -20.9%.

In the case of `CCS(=O)(=O)N1CCc2c(COCc3ccncc3)cncc2C1`, the “Percent Effect” value is 118.3%.

As to `Cl.Cl.NCC(=O)N1CCCC(c2ccnc(Nc3cnccn3)n2)C1` (stereo not given), the “Percent Effect” value is reported as 138.9%.

Consider `CN(C)C(CNCc1nc(-c2ccsc2)no1)c1ccsc1` (stereo not given), for which the “Percent Effect” value was 7.6%.

Turning to `O=C(O)C(F)(F)F.O=S(=O)(c1cccs1)N1Cc2nc(CN3CCCC3)oc2C1`, the “Percent Effect” value turned out to be 87.16%.

With `Cc1cnc(N2C[C@H]3CCCC(N(C)Cc4ccccn4)[C@H]3C2)nc1.O=C(O)C(F)(F)F` (stereo not given in full), the “Percent Effect” value is -11.38%.

As to `CC(O)CN1CCC(CNCc2ccccc2Br)CC1` (stereo not given), the “Percent Effect” value is on record as -8.503%.

For the compound `Cc1ncc2c(n1)C1(CCN(C(=O)C3CC3)CC1)OCC2.Cl`, the “Percent Effect” value was determined as 134.7%.

As to `CCc1nc(C)c(C(=O)N2CCCN(Cc3cnn(C)c3)CC2)s1`, the “Percent Effect” value is given as -6.859%.

`CC(NC1(CNS(=O)(=O)N(C)C)CCCC1)c1ccccc1` (stereo not given): the “Percent Effect” value was -3.44%.

For `Cc1nn(C)c2ncnc(N(C)CC3CCN(CC(C)C)C3)c12` (stereo not given), the “Percent Effect” value is recorded as -20.38%.

For the compound `Cc1ccc(CN2CCC3(C2)C(=O)N(CC(N)=O)c2ccccc23)s1` (stereo not given), the “Percent Effect” value was -16.39%.

As to `CCn1c(CN(C)C)nnc1C1CCN(c2ccnc(C)c2)CC1`, the “Percent Effect” value is -12.28%.

On to `CC1CCC(N2CCC(NS(=O)(=O)CCOC(C)C)CC2)CC1` (stereo not given), for which the “Percent Effect” value is reported as -12.56%.

Take `CC(C)CCN1CCc2c(C(=O)N(C)Cc3ccccn3)nn(C)c2C1.O=C(O)C(F)(F)F.O=C(O)C(F)(F)F.O=C(O)C(F)(F)F`: the “Percent Effect” value is listed as 7.035%.

Turning to `Cn1cc(S(=O)(=O)Nc2ccc(Cl)cn2)cc1C(N)=O`, the “Percent Effect” value was 6.201%.

`CNC(=O)c1nc2c(s1)CCN(C(=O)c1ccccc1)CC2`: the “Percent Effect” value is listed as -10.92%.

`O=C(c1ccc2c(c1)[nH]c(=O)n2C1CCCC1)N1CCSCC1`: the “Percent Effect” value is reported as 1.159%.

As for `CNC(=O)C1(c2cnccn2)CCCN1C(=O)c1ncccc1C` (stereo not given), the “Percent Effect” value turned out to be 109.2%.

As to `COc1ccccc1[C@@H]1CN(Cc2nccn2C)C[C@H]1C(=O)O`, the “Percent Effect” value was determined as -20.61%.

Consider `Cn1cc2c(n1)C(CNC(=O)Cc1ccsc1)OCC2` (stereo not given), for which the “Percent Effect” value is recorded as 6.682%.

For `O=C(COc1cccnc1)N1CCOC(C(F)(F)F)C1` (stereo not given), the “Percent Effect” value amounted to -4.014%.

Consider `Cn1nnc2c1CCN(Cc1ccccn1)C2COCc1ccccc1.O=C(O)C(F)(F)F.O=C(O)C(F)(F)F` (stereo not given), for which the “Percent Effect” value is reported as -46.38%.

On to `COc1ccc(-c2noc(CCC(=O)N3CCOCC3(C)C)n2)cc1`, for which the “Percent Effect” value is reported as 3.097%.

As to `CCc1n[nH]c(C(=O)NCCn2ccnc2C)c1C`, the “Percent Effect” value was found to be 12.68%.

Turning to `CN(Cc1cccnc1)c1nc(-c2ccccn2)nc2c1CCNCC2`, the “Percent Effect” value is -5.428%.

As to `CCCn1nc2c(cc1=O)CN(Cc1ncc(C(C)(C)C)o1)CC2`, the “Percent Effect” value is recorded as 7.183%.

On to `COCCN1C(=O)CCC12CCCN(C(=O)CC1CC1)CC2` (stereo not given), for which the “Percent Effect” value is given as 103.4%.

On to `COCCCC1(CO)CCCN(CCc2ccccn2)C1` (stereo not given), for which the “Percent Effect” value is listed as 15.21%.

On to `Cc1cscc1C(=O)Nc1cncnc1N(C)C`, for which the “Percent Effect” value is recorded as -5.667%.

As to `CSCc1cccc(S(=O)(=O)NCCCN2CCOCC2)c1`, the “Percent Effect” value was found to be -6.624%.

As to `CN(C)c1nc2c(c(N3CCCC3)n1)CCN(C(=O)c1ccc[nH]1)CC2`, the “Percent Effect” value amounted to 91.66%.

Consider `Cc1cc(C)n(Cc2ccc(-c3noc(C(=O)NCCCO)n3)cc2)n1`, for which the “Percent Effect” value is on record as 113.7%.

Take `COCc1nc(CNC(=O)c2cc(C)c(C)[nH]c2=O)no1`: the “Percent Effect” value is -2.692%.

As to `Cc1ccsc1CN(Cc1cccnc1)C1CC(C)(C)NC(C)(C)C1.O=C(O)CC(O)(CC(=O)O)C(=O)O`, the “Percent Effect” value amounted to 106.7%.

Regarding `CCCc1noc(CN2CCOCC2C)n1` (stereo not given), the “Percent Effect” value is on record as 76.64%.

Turning to `O=C(NCCC1CN(C2CCCC2)CCO1)c1cc(=O)[nH]c(=O)[nH]1` (stereo not given), the “Percent Effect” value amounted to 90.1%.

Regarding `CCc1nc(C2CCCN2CCCS(=O)(=O)c2ccccc2)no1` (stereo not given), the “Percent Effect” value was 0.9329%.

As for `CCc1ncc2c(n1)CN(CC1CCCCO1)CC2` (stereo not given), the “Percent Effect” value is -28.59%.

In the case of `CC(C)c1nnc2n1CCN(CC(=O)Nc1sccc1C#N)C2`, the “Percent Effect” value is given as -2.717%.

Consider `Cc1cccc(CN2CCC(c3nnsc3S(C)(=O)=O)CC2)n1`, for which the “Percent Effect” value is recorded as 122.9%.

With `COCCNC(=O)C(C)S(=O)(=O)c1ccc(OC)cc1` (stereo not given), the “Percent Effect” value is recorded as -5.557%.

Turning to `Cc1ccc(CN2C[C@@H]3COC[C@H](NS(C)(=O)=O)[C@@H]3C2)o1.O=C(O)C(F)(F)F`, the “Percent Effect” value is recorded as 6.614%.

With `Cc1cc(N2CCN(Cc3nccn3C)CC2)cc(C)n1`, the “Percent Effect” value amounted to -5.748%.

As for `CCOc1ccc(-c2ccnc(C3CC3)n2)cc1C(=O)O`, the “Percent Effect” value is 5.09%.

On to `NCc1cn(CC2CCCN(C(=O)NCc3ccc(Cl)cc3)C2)nn1` (stereo not given), for which the “Percent Effect” value is given as -34.24%.

Consider `CC(C)CN(Cc1ccccn1)Cc1ccccc1OCC(=O)O`, for which the “Percent Effect” value was found to be 7.517%.

With `CN1C2(CCN(Cc3ccc(F)cc3)C2)c2ccccc2S1(=O)=O` (stereo not given), the “Percent Effect” value was 8.528%.

Consider `CCCN1CC2(CCN(C)CC2)CC1C(=O)NCCn1ccc(C)n1` (stereo not given), for which the “Percent Effect” value turned out to be 5.137%.

On to `CCc1nnc2n1CC(CNc1cnc3ccccc3n1)CC2` (stereo not given), for which the “Percent Effect” value turned out to be -8.213%.

In the case of `NC(=O)CN(C(=O)Cc1cccc(C(F)(F)F)c1)C1CCCC1`, the “Percent Effect” value was 0.7845%.

In the case of `Cc1ccc(OCC(=O)NC2CCN(S(C)(=O)=O)CC2)cc1`, the “Percent Effect” value was determined as 137.9%.

For the compound `Cc1cnc(C(=O)N2CCN(Cc3csc(C)n3)CC2)cn1`, the “Percent Effect” value is reported as 75.58%.

For the compound `CCc1ncc2c(n1)CN(C(=O)COC)C2`, the “Percent Effect” value is given as 5.323%.

For the compound `c1coc(-c2noc(CN3CCc4c(ncn4C4CC4)C3)n2)c1`, the “Percent Effect” value is reported as -13.05%.

For `COCCN1CC2(CCC1=O)CCN(Cc1cc(F)ccc1Cl)CC2`, the “Percent Effect” value amounted to 8.376%.

With `O=C(Cc1ccsc1)N1C[C@@H]2COC[C@]2(COCc2cccnc2)C1.O=C(O)C(F)(F)F`, the “Percent Effect” value is on record as -1.782%.
